# Only some compounds are listed: those with a hit (about 0.45% of all), similar ones and a draw of the others.
# FMDV RLuc = Primary qHTS Assay for Foot and Mouth Disease Virus Antivirals against NCGC Sytravon and CBC Compound Libraries: Renilla Luciferase Signal | FMDV replicon cells, Renilla luciferase signal | Potency, µM (series often up to 57.5 µM), without a hit: at the highest dose activity change, negative = inhibition, usual class: inhibitors | 120,000 tested, 0.32% active; further: nearly all actives have a fitted effect of over 55% in size
# FMDV FLuc = Primary qHTS Assay for Foot and Mouth Disease Virus Antivirals against NCGC Sytravon and CBC Compound Libraries: Firefly Luciferase Signal. FMDV antiviral cell assay, firefly luciferase signal. Potency, µM (series often up to 57.5 µM), for the others: top-dose activity change, negative = inhibition, actives largely listed as inhibitors. 120,000 tested, 0.23% active. AID 1745856, 2022; further: nearly all actives have a fitted effect of over 60% in size
# * hit, by the source's call; ? = inconclusive; [ ] = remark or other dose. The call rests on the fitted dose curve. On the % scale 0 is the no-effect control and ±100 the full control effect; potency means the concentration at half of the fitted maximal effect.
SMILES,FMDV RLuc,FMDV FLuc
COc1ccccc1NC(=O)CSc1ccc(-c2sc(C)nc2C)nn1,20%,5%
CC(=O)Nc1ccc(S(=O)(=O)N2CCC(Oc3ccc(-n4cnnn4)cc3)CC2)cc1,13%,-3%
Cc1nc(C)c(-c2ccc(SCC(=O)Nc3ccc(F)c(F)c3)nn2)s1,7.9µM*,?
c1ccc(-c2nnn(Cc3csc(-c4ccccc4)n3)n2)cc1,13%,33%
Cc1cccc(NC(=O)CCl)c1,32µM*,?
CC1CCCCC1NC(=S)NN (configuration not stated),25%,0%
CCOc1c(OC)cc(Br)c2cc(C(=O)O)[nH]c12,9%,17%
Cc1nc(C(=O)O)c(C(=O)O)nc1C,17%[1.06 µM],?
COC1CC(OC2CCC3(/C=N/O)[C@H]4CCC5(C)C(C6=CC(=O)OC6)CCC5(O)[C@@H]4CCC3(O)C2)OC(C)C1O (some centres not stated),0.35µM*,?
Cc1ccccc1NC(=O)c1sc2nc3c(cc2c1N)CN(Cc1ccccc1)CC3,?,4%
CC(C)Sc1nc2c(c(=O)n(C)c(=O)n2C)n1Cc1ccccc1Cl,-8%,3%
CC1=C2C(=O)CC(c3ccc(Cl)cc3)CC2=Nc2ccccc2N1 (configuration not stated),10µM*,8.9µM*
COc1ccc(CCNC(=O)C(C)n2nc(C)c3c(C)n(-c4ccccc4)nc3c2=O)cc1OC (configuration not stated),9%,23%
Cc1ccccc1NC(=O)Cc1nc(-c2c(N)n(C)c(=O)n(C)c2=O)cs1,2%,11%
O=C(NCc1ccccn1)c1ccc(C2CCCCC2)cc1,8%,0%
Cc1ccccc1C(=O)Nc1nc(-c2ccc(Br)cc2)ns1,35µM*,?
Cc1cc(C(=O)Nc2c(C(C)C)cccc2C(C)C)cs1,-5%,16%
CCCN(CCC)S(=O)(=O)NCc1ccnc(N2CCN(c3ccc(F)cc3)CC2)c1,-13%,-29%
Cc1oc(-c2ccccc2)nc1CC(=O)N1CCC(CC(N)=O)CC1,-9%,-3%
O=C(Nc1ccccc1Br)C1=C(c2ccccc2)S(=O)(=O)CCO1,?,-30%
CC(CCCCCCCCCCCCCO)(C(=O)O)C(=O)O,16%,0%
Cc1nc2cc(-c3cccc(F)c3)nn2c(C)c1CCC(=O)N1CCN(c2ccc(F)cc2)CC1,-5%,?
O=C(CCc1ccccc1)NC1CCN(c2ccccc2S(=O)(=O)C(F)(F)F)CC1,?,-21%
COc1ccccc1CNC(=O)Cn1c(=O)oc2cc(S(=O)(=O)N3CCC(C)CC3)ccc21,?,28µM*
CCN(CC)c1ccc(-c2nnc(SCCS(=O)(=O)c3ccc(Cl)cc3)o2)cc1,-2%,37%
SMILES,FMDV RLuc,FMDV FLuc
Cc1ccc(CN(Cc2cc(=O)n3[nH]c(-c4cccc(C)c4)cc3n2)CC(C)C)cc1,25µM*,?
CCCCN(C)C(=O)C1CCCN(c2ncnc3onc(C)c23)C1 (configuration not stated),2µM*,?
Cc1ccc(O)c(C(=O)OCC(=O)Nc2ccccc2N2CCCC2=O)c1,-2%,-4%
CC(=O)c1cn(CCOc2ccccc2F)c2ccccc12,8.9µM*,?
CCc1ccc(Nc2c3c(nc4ccccc24)CCC3)cc1,?,25µM*
COc1ccc(Nc2cc(C)nc(NCc3ccccc3)n2)cc1,-24%,0%
O=C(Nc1ccccc1-c1nc2ccccc2s1)c1ccc(F)cc1,-9%,-13%
Cc1cc(C)nc(NS(=O)(=O)c2ccc(NC(=O)c3nc(SC(C)C)ncc3Cl)cc2)n1,11µM*,-9%
Cc1occc1-c1nc(-c2cccc(Br)c2)no1,2%,0%
FC(F)(F)CN1CCN(c2nc(-c3cccnc3)nc3ccccc23)CC1,-8%,-1%
CN(CC(=O)N(C)C1CCCc2ccccc21)c1ncnc2nc[nH]c12 (configuration not stated),-16%,-11%
C[C@@H](O[C@H]1OCCN(Cc2n[nH]c(=O)[nH]2)[C@H]1c1ccc(F)cc1)c1cc(C(F)(F)F)cc(C(F)(F)F)c1,32µM*,?
COc1ccc(OCCn2cc(C(C)=O)c3ccccc32)cc1,?,25µM*
CN(CC(=O)N1CCN(Cc2ccccc2)CC1)C(=O)Cc1n[nH]c(=O)c2ccccc12,-13%,-4%
CCN(c1ccc2sc(C(=O)NCCC(C)C)cc2c1)S(C)(=O)=O,25µM*,?
CC(C)CCNc1nc2c(c(=O)n(C)c(=O)n2C)n1Cc1ccc(Cl)cc1,-9%,-1%
O=S(=O)(Cc1ccc(Cl)cc1)c1nc2ccccc2nc1NC1CCCC1,1%,17%
Cn1nc(CC(=O)Nc2ccc(Cl)cc2)c2ccccc2c1=O,2.8µM*,?

# Screens (PubChem BioAssay)
